PubChem BioAssay AID1259389 (Center for Chemical Genomics, University of Michigan, 2018)
The whole screen tested about 100,000 compounds, of which about 620 (0.62%) were called active. The sample as a whole holds a higher share of actives than the screen did. A number with no mark means an inactive call. Rule for the calls: active = z-score of 3 or more in at least 2 runs; inactive = the rest.

Test: TAR RNA-Tat peptide displacers, HIV-1, primary screen, biochemical, FRET, FAM/TAMRA-labeled Tat (AID 1259389)
Conditions: HIV-1 TAR RNA, Tat peptide displacement FRET; stronger effect = higher value

Row | SMILES | z-score
1 | O=C(OCc1cc(=O)n2nc(C3CCCCC3)sc2n1)c1ccccc1 | 0.63
2 | COC(=O)c1ccc(N2CSC3=C(C#N)C(c4ccc(Cl)cc4)CC(=O)N3C2)cc1 (centres undefined) | -0.23
3 | O=C(NCc1ccc2c(c1)OCO2)c1sc2ncccc2c1-n1cccc1 | 0.34
4 | COc1ncnc2sc(C(=O)O)c(C)c12 | 1.15
5 | CN1CCN(C(=O)Cn2ncn3cccc3c2=O)CC1 | 1.42
6 | Cc1ccc(C2CC(c3cccc(C)c3)n3nc(N)nc3N2)cc1 (centres undefined) | 0.73
7 | C=C(C)Cn1c(CN2CCOCC2)nc2ccccc21 | 0.03
8 | Cc1nn(C)c(C)c1CNS(=O)(=O)c1ccc2c(c1)oc(=O)n2C | 0.45
9 | CC(=O)N1N=C(c2cc(C3CC3)nc3ccccc23)OC1c1ccc([N+](=O)[O-])s1 (centres undefined) | 2.1
10 | Cc1cc2nc(COC(=O)c3ccccc3Cl)cc(=O)n2o1 | 0.42
11 | COc1cccc(-c2nc(-c3cc4cc(C)ccc4[nH]c3=O)no2)c1 | 0.22
12 | CNC(=O)c1c(NC(=O)CCSc2ccccc2)sc2c1CCC2 | 0.4
13 | O=C(CSc1nnc(-c2cccnc2)n1-c1ccccc1)c1ccc(F)cc1 | 1.26
14 | O=C(CSc1nnc2scc(-c3ccccc3)n12)N1CCOCC1 | 0.4
15 | O=C(O)c1ccc2c(=O)[nH]c3c(C(=O)NC4CCCCC4)sc(=S)n3c2c1 | 10.3 (active)
16 | COC(=O)c1cccc(N2C(=O)C3C4C=CC(CC4)C3C2=O)c1 (centres undefined) | -0.18
17 | COc1cc(C2CC(=O)N3CN(c4ccc(Br)cc4)CSC3=C2C#N)ccc1O (centres undefined) | 24.7 (active)
18 | O=C(Cn1nc(-c2ccccc2)c2cnc3cc4c(cc3c21)OCCO4)NC1CCCC1 | -0.04
19 | CC1CCN(S(=O)(=O)c2ccc3nc(Nc4cc(F)ccc4F)ccc3c2)CC1 | 1
20 | CC(C)NC(=O)NCCn1cnc2cc(C(=O)N(C)C)ccc21 | -0.27
21 | COC(=O)c1ccc([C@@H]2Nc3ccc(F)cc3[C@@H]3C=CC[C@@H]32)cc1 | 1.86
22 | COc1ccc(Cl)cc1N1CC(O)=C(c2nc3ccccc3n2C)C1=N | 0.34
23 | CN1CCN(c2cc(NCCCC(=O)O)c3c4c(onc24)-c2ccccc2C3=O)CC1 | 1.94
24 | Oc1ccc2ncccc2c1C(Nc1ccccn1)c1cccc(Br)c1 (centres undefined) | 10.7
